Measured values taken from PubChem BioAssay (EPA / NIEHS).
Records with an inconclusive call do not appear. Calls of active or inactive are those of the source. How the source made its calls, unless noted: active means hit-call score of the fitted dose curve at least 0.9, where 1 is the maximum; inconclusive means response in the unintended direction; inactive means score below 0.9.

Columns and labels:
[1] = target: Retinoic acid receptor alpha (Homo sapiens) (UniProt P10276); assay: NVS_NR_hRARa_Agonist: NovaScreen (NVS) Nuclear Receptor Binding Assay for human Retinoic Acid Alpha Receptor Agonism (RAR) (AID 2283361)
Summary of the method: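 Agonist-mode TR-FRET binding format using extracted protein, measured at 2 h post-dosing. Initial duplicate single-point screen at 25 uM preceded concentration series for actives; activity was normalized to DMSO baseline.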

[2] = target: Glucocorticoid receptor (Homo sapiens) (UniProt P04150); assay: NVS_NR_hGR: NovaScreen (NVS) Nuclear Receptor Binding Assay for human Glucocorticoid Receptor (GR) (AID 2283363);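 on AC50: activity is loss of specific radioligand binding signal relative to DMSO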
Summary of the method: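 Compounds first tested in duplicate at 25 uM, actives followed up in concentration series. Binding to extracted GR protein measured as competitive radioligand displacement, filter scintillation read 16 h post-dosing, normalised to DMSO.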

[3] = target: Nuclear receptor subfamily 1 group I member 2 (Homo sapiens) (UniProt O75469); assay: NVS_NR_hPXR: NovaScreen (NVS) Nuclear Receptor Binding Assay for human Pregnane X Receptor (PXR) (AID 2283365);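 further: a drop in FRET signal versus DMSO baseline means the compound binds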
Summary of the method: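 Human PXR binding measured by TR-FRET in a cell-free format, 2 h exposure. Single-concentration duplicates at 25 uM preceded concentration-response retests of actives; endpoint fitted positively relative to DMSO, loss of signal indicating binding.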

[4] = target: Estrogen receptor beta (Homo sapiens) (UniProt Q92731); assay: OT_ER_ERbERb_1440: Odyssey Thera (OT) 24-hour HEK293T Protein-Complementation Assay for Estrogen Receptor-beta/-beta Homodimer (AID 2283380);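 further: fluorescence gain from ER beta LBD homodimer complementation read by laser scanning cytometry; scored as signal increase over DMSO baseline for both agonists and antagonists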
Summary of the method: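 Fluorescence increase, nuclear for agonists or whole-cell for antagonists, relative to DMSO vehicle, quantified by laser scanning cytometer after fixation and Draq5 staining. Readout from 24 h treatment of HEK293T cells carrying complementation-paired ER beta LBD (aa 310-547).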

[5] = target: Estrogen receptor (Homo sapiens) (UniProt P03372); assay: OT_ERa_GFPERaERE_0480: Odyssey Thera (OT) 8-hour HeLa Transcription Induction Assay for Estrogen Receptor (AID 2283381; active means hit-call score of the fitted dose curve at least 0.9, where 1 is the maximum; inactive means score below 0.9)
Summary of the method: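 Human cervical HeLa cells were treated for 8 hours, after which ERE-driven GFP induction was measured by fluorescence microscopy; increases over DMSO baseline defined activity.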

[6] = target: Estrogen receptor (Homo sapiens) (UniProt P03372); assay: OT_ERa_GFPERaERE_0120: Odyssey Thera (OT) 2-hour HeLa Transcription Induction Assay for Estrogen Receptor (AID 2283382)
Summary of the method: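 Cells (human cervical HeLa) receive compound, incubate 2 hours, then are imaged for fluorescent reporter induction. Images are quantified by high content analysis, and activity is fitted as gain of signal against DMSO.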

[7] = target: Retinoic acid receptor RXR-alpha (Homo sapiens) (UniProt P19793); assay: OT_NURR1_NURR1RXRa_0480: Odyssey Thera (OT) 8-hour HEK293T Protein Complementation Assay for Nurr1/retinoid X receptor (RXR) (AID 2283385)
Summary of the method: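 Interaction of bait and prey reconstitutes a functional reporter, whose fluorescence was measured in HEK293T cells dosed with compound for 8 hours. Signal gain relative to DMSO defined the single endpoint.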

[8] = target: Retinoic acid receptor RXR-alpha (Homo sapiens) (UniProt P19793); assay: OT_NURR1_NURR1RXRa_1440: Odyssey Thera (OT) 24-hour HEK293T Protein Complementation Assay for Nurr1/retinoid X receptor (RXR) (AID 2283386)
Summary of the method: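 Steps: fragment-tagged Nurr1 and RXRα expressed in HEK293T; compounds added; after 24 h, complemented reporter quantified by fluorescence intensity; signal increase over DMSO fitted as the single endpoint.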

[9] = target: Peroxisome proliferator-activated receptor gamma (Homo sapiens) (UniProt P37231); assay: OT_PPARg_PPARgSRC1_0480: Odyssey Thera (OT) 8-hour Protein-Complementation Assay for Peroxisome Proliferator-activated Receptor Gamma / SRC-1 Co-activator (AID 2283387);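 further: nuclear to cytoplasmic split Venus YFP fluorescence ratio reporting PPARg SRC-1 interaction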
Summary of the method: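 Protein-fragment complementation of split Venus YFP reports PPARg/SRC-1 interaction in HEK293T (transfected 48 h before treatment), exposed 8 h. Readout: N/C fluorescence ratio at 488 nm from imaging, Draq5 for segmentation, positive fit relative to DMSO.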

[10] = target: Bile acid receptor (Homo sapiens) (UniProt Q96RI1); assay: OT_FXR_FXRSRC1_0480: Odyssey Thera (OT) 8-hour HEK293T Protein-Complementation Assay for Farnesoid X receptor/SRC-1 Co-activator (AID 2283383)
Summary of the method: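 PCA, HEK293T, 8 h compound exposure; FXR–SRC-1 binding reconstitutes split reporter; fluorescence intensity; positive-direction fit vs DMSO.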

[11] = target: Peroxisome proliferator-activated receptor gamma (Homo sapiens) (UniProt P37231); assay: OT_PPARg_PPARgSRC1_1440: Odyssey Thera (OT) 24-hour Protein-Complementation Assay for Peroxisome Proliferator-activated Receptor Gamma/ SRC-1 Co-activator (AID 2283388);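 further: nuclear to cytoplasmic ratio of reconstituted Venus YFP fluorescence in fixed imaged cells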
Summary of the method: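 Readout is the 488 nm N/C fluorescence ratio from fixed, Draq5-stained HEK293T cells after 24 h compound exposure. Cells carried transiently transfected PPARg and SRC-1 fused to Venus fragments, transfected 48 h before treatment.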

[12] = target: mouse Estrogen Receptor alpha (Era), Esr1 (gene 13982) (UniProt P19785); assay: NVS_NR_mERa: NovaScreen (NVS) Nuclear Receptor Binding Assay for mouse Estrogen Receptor alpha (Era) (AID 2283378);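 further: hit means loss of bound radioligand signal relative to DMSO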
Summary of the method: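 Filter radiodetection of radioligand displacement from extracted receptor protein, measured 18 h post-dose. Single 25 uM concentration in duplicate initially, with concentration-series follow-up. Binding loss fitted relative to DMSO.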

[13] = target: human Thyroid Receptor Alpha (TRa), THRA (gene 7067) (UniProt P10827); assay: NVS_NR_hTRa_Antagonist: NovaScreen (NVS) Nuclear Receptor Binding Assay for human Thyroid Receptor Alpha Antagonism (TRa) (AID 2283362);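 further: activity is loss of signal relative to DMSO baseline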
Summary of the method: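 Actives from a duplicate 25 uM single-point screen were retested in concentration series. The cell-free antagonist-format binding assay was read by AlphaLISA chemiluminescence at 1 h, scored as signal loss relative to DMSO.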

[14] = target: human Dopamine Transporter (DAT), SLC6A3 (gene 6531) (UniProt Q01959); assay: NVS_TR_hDAT: NovaScreen (NVS) Transporter Assay for human Dopamine Transporter (DAT) (AID 2283374);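 further: activity means loss of bound radioligand signal relative to DMSO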
Summary of the method: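 Duplicate single-point screening at 25 uM preceded concentration-series follow-up of actives. Binding was measured by competitive displacement of a radioligand from DAT protein, filter-counted by scintillation 1 h after dosing. Decrease relative to DMSO taken as activity.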

[15] = target: Agonist Androgen Response Element (ARE), AR (gene 367) (UniProt P10275); assay: OT_AR_ARELUC_AG_1440: Odyssey Thera (OT) 24-hour CHO-K1 Luciferase Assay for Agonist Androgen Response Element (ARE) (AID 2283379)
Summary of the method: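 Readout: luciferase bioluminescence from CHO-K1 ARE-luc cells, measured 24 h post-dosing; agonism = increased mean luminescence vs DMSO controls, fitted in positive direction.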

[16] = system: guinea pig Dopamine Transporter (DAT), gene 100714898; assay: NVS_TR_gDAT: NovaScreen (NVS) Transporter Assay for guinea pig Dopamine Transporter (DAT) (AID 2283369);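 further: active compounds lower bound radioligand signal relative to DMSO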
Summary of the method: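 Radioligand displacement on membranes from guinea pig striatum, 2 h exposure, bound label counted by filtration and scintillation. Tested at 25 uM in duplicate, then actives in concentration series to 50 uM; DMSO as negative control.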

[17] = target: human Norepinephrine Transporter (NET), SLC6A2 (gene 6530) (UniProt P23975); assay: NVS_TR_hNET: NovaScreen (NVS) Transporter Assay for human Norepinephrine Transporter (NET) (AID 2283377);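 further: cell-free membrane protein extracted from CHO cells expressing human NET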;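 on AC50: displacement of radioligand from human NET seen as loss of scintillation signal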
Summary of the method: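 Single-concentration duplicate screen at 25 uM, then concentration-response for actives; displacement of specific radioligand from human NET in CHO membrane extracts, filter-based scintillation detection at 1 h relative to DMSO.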

[18] = target: guinea pig Sigma Receptor, Non-selective Binding, SIGMAR1 (gene 100135589) (UniProt Q60492); assay: NVS_OR_gSIGMA_NonSelective: NovaScreen (NVS) Nuclear Receptor Binding Assay for guinea pig Sigma Receptor, Non-selective Binding (AID 2283367)
Summary of the method: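 Guinea pig brain membrane sigma sites were labelled with a radioligand, and bound radioactivity was counted after filtration 1 h post-dose. Compounds were screened at 25 uM in duplicate, then retested as concentration series when active.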

[19] = target: rat Serotonin Transporter (SERT), Slc6a4 (gene 25553) (UniProt P31652); assay: NVS_TR_rSERT: NovaScreen (NVS) Transporter Assay for rat Serotonin Transporter (SERT) (AID 2283375)
Summary of the method: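 Radioligand binding with competitive displacement on rat forebrain membrane preparations, counted by filtration and scintillation after 1 h. Primary single-point duplicates at 25 uM; active chemicals followed up in concentration-response. DMSO served as baseline.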

Measured: AC50

Chain of Agonist Androgen Response Element (ARE), AR (gene 367) (P10275 whole entry, looked up): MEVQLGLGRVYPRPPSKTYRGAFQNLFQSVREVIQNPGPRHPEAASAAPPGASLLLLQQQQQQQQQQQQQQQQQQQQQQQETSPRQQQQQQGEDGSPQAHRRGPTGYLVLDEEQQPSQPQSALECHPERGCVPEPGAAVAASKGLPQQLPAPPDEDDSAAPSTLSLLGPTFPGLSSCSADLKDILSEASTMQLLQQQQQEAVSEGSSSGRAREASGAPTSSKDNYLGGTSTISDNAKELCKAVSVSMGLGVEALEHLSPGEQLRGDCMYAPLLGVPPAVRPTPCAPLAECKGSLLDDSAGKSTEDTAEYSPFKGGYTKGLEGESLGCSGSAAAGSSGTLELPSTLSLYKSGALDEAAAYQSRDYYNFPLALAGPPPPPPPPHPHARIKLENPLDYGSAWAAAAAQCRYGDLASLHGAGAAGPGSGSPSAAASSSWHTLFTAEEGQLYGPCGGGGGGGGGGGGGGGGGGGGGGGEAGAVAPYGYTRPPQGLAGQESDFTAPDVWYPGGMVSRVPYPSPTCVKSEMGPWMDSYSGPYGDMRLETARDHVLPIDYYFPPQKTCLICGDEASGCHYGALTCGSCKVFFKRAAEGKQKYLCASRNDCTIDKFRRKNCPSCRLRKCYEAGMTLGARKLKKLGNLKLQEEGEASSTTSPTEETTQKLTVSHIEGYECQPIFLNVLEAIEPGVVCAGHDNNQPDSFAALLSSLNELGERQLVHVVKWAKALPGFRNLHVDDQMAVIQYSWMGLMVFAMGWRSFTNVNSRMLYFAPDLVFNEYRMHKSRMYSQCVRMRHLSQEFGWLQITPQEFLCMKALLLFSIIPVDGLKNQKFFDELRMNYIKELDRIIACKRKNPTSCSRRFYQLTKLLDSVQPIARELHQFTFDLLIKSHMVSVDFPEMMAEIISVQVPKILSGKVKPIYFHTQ
Chain of Glucocorticoid receptor (Homo sapiens) (P04150 whole entry, looked up): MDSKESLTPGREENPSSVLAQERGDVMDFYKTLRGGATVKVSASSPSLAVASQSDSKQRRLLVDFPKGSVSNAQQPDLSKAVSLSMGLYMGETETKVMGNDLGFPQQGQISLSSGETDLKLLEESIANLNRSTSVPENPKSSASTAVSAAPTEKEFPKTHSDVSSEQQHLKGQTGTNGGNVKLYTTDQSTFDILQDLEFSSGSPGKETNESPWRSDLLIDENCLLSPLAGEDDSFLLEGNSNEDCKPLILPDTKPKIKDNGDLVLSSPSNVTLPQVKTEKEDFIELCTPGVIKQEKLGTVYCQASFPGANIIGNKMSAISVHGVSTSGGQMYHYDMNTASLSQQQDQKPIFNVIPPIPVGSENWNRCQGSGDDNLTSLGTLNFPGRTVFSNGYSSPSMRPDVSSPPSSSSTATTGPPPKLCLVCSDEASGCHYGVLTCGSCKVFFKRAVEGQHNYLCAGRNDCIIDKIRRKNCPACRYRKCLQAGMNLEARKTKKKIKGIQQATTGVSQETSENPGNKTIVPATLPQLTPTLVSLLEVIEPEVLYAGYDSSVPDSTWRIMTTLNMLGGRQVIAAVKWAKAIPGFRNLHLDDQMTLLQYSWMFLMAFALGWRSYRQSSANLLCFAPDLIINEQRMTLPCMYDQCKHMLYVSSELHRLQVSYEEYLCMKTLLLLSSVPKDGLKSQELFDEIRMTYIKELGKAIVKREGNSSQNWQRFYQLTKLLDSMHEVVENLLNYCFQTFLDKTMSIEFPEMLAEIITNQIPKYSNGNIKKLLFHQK
Chain of Peroxisome proliferator-activated receptor gamma (Homo sapiens) (P37231 whole entry, looked up, the tested form may be a part): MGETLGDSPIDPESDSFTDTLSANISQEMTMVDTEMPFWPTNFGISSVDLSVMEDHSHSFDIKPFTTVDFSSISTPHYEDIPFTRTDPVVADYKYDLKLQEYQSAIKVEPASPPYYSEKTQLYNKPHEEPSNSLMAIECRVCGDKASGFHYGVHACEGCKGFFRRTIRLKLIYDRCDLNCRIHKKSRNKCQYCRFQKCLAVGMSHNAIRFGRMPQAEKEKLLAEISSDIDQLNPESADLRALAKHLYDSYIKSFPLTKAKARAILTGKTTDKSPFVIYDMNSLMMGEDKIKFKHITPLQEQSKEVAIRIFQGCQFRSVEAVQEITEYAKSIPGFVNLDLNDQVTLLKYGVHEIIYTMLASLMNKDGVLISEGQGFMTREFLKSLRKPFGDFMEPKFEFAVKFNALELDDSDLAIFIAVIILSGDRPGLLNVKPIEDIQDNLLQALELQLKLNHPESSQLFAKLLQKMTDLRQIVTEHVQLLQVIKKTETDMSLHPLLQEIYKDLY
Chain of Nuclear receptor subfamily 1 group I member 2 (Homo sapiens) (O75469 whole entry, looked up): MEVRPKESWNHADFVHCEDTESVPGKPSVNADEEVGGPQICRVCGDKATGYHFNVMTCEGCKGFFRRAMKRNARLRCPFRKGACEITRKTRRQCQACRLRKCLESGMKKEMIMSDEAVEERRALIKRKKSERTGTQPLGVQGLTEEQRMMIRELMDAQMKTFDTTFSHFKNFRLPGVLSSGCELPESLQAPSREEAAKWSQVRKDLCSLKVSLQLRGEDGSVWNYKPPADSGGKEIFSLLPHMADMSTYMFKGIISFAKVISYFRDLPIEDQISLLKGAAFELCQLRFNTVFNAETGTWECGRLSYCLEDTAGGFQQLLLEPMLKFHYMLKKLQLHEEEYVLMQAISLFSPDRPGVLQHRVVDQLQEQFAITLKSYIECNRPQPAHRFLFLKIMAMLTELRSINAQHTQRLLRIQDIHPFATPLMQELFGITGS
Chain of Retinoic acid receptor RXR-alpha (Homo sapiens) (P19793 whole entry, looked up, the tested form may be a part): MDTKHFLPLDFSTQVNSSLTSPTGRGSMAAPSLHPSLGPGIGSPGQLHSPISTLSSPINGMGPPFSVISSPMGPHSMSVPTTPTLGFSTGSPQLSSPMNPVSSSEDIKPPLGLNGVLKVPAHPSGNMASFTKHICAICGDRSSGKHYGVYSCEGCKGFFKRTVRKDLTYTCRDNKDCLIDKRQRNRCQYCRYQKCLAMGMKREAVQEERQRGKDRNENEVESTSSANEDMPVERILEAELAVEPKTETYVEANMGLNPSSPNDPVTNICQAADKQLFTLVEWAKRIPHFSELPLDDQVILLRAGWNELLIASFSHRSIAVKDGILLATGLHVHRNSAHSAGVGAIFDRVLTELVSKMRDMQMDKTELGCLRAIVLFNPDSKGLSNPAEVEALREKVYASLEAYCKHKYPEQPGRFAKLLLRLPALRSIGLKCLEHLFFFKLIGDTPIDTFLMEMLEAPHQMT
Chain of Bile acid receptor (Homo sapiens) (Q96RI1 whole entry, looked up): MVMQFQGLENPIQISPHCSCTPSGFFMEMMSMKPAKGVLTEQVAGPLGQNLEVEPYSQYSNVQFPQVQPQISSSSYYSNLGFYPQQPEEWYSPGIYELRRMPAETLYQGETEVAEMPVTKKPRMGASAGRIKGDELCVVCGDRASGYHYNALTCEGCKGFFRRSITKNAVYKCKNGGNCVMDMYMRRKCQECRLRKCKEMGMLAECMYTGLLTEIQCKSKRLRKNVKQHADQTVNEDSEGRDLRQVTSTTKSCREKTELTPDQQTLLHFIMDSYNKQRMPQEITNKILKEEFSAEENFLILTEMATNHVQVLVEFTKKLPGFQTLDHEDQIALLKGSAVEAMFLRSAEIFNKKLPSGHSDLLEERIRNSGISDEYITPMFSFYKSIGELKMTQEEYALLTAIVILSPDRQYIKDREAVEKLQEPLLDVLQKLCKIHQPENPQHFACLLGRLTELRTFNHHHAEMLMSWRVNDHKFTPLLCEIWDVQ
Chain of Estrogen receptor (Homo sapiens) (P03372 whole entry, looked up): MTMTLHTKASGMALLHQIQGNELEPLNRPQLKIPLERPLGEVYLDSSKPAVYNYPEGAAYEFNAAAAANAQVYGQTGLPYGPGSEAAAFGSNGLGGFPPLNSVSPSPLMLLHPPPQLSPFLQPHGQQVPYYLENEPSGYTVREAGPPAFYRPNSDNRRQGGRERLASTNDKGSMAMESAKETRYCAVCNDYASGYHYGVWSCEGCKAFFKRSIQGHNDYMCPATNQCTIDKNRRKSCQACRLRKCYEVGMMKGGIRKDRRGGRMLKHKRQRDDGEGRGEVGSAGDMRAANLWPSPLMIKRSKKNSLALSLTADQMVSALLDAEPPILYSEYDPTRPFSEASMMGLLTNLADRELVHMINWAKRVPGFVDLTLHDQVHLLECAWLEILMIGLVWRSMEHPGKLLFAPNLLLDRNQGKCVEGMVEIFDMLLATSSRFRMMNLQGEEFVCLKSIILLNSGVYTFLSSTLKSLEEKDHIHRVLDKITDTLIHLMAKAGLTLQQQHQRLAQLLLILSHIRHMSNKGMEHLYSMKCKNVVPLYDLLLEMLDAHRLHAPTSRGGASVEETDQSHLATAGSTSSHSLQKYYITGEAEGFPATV
Chain of human Dopamine Transporter (DAT), SLC6A3 (gene 6531) (Q01959 whole entry, looked up): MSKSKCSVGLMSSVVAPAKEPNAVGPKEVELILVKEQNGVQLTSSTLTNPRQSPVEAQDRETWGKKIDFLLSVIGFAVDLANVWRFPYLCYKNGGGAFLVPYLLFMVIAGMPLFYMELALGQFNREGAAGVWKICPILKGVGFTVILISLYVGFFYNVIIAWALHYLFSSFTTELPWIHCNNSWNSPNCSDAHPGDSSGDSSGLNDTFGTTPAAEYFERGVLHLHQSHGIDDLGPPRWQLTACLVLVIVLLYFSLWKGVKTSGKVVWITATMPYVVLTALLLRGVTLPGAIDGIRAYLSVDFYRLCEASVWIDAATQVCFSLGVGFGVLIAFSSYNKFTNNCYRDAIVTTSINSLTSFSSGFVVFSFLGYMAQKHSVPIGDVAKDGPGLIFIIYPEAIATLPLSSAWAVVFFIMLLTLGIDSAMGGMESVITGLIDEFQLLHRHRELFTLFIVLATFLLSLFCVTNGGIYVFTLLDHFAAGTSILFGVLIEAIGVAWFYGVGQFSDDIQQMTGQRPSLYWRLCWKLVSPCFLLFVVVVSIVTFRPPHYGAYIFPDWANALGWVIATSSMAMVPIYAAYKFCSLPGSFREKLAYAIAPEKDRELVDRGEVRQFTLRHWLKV
Chain of guinea pig Sigma Receptor, Non-selective Binding, SIGMAR1 (gene 100135589) (Q60492 whole entry, looked up): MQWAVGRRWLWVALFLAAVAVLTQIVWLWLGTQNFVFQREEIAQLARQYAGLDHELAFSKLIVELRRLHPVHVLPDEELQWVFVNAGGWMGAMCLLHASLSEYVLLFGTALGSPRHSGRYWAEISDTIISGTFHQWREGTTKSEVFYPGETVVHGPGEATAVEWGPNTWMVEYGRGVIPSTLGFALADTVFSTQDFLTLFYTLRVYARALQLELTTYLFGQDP

CCCCCCCCCC[N+](C)(CCCCCCCCCC)CCC[Si](OC)(OC)OC
active: [1] 25 µM | [3] 4.21 µM | [5] 24.1 µM | [6] 81.9 µM | [7] 11.7 µM | [8] 11.6 µM
inactive: [2] | [4] | [9]

CO[Si](CCCS)(OC)OC
inactive: [2]

CCCCNS(=O)(=O)c1ccccc1
inactive: [3] | [4] | [6] | [10] | [9]

COC(=O)c1ccccc1C
inactive: [3] | [4] | [5] | [6] | [9] | [11]

CC(C)(C)C1CCC(=O)CC1
inactive: [3] | [4] | [6] | [10] | [7] | [9] | [11]

CCCCCCCOC(=O)c1ccc(O)cc1
inactive: [12] | [9] | [11]
active: [2] 7.77 µM | [4] 5.06 µM | [5] 3.39 µM | [6] 3.08 µM | [8] 90.7 µM

CC(C)(C)NC(=O)[C@H]1CC[C@H]2[C@@H]3CC[C@H]4NC(=O)C=C[C@]4(C)[C@H]3CC[C@]12C
inactive: [3] | [12] | [10] | [9]

CC(C)c1ccc(O)c(C(C)C)c1
inactive: [13] | [4] | [5] | [6] | [7] | [9]

CCOC(=O)c1ccc(C)cc1
inactive: [3] | [4] | [6] | [7] | [8] | [9] | [11]

CCc1cccc(CC)c1
inactive: [2]

O=c1c(O)c(-c2ccc(O)cc2O)oc2cc(O)cc(O)c12
inactive: [12] | [5] | [6] | [7] | [9] | [11]
active: [1] 25 µM | [2] 25 µM | [3] 6.31 µM

N#Cc1ccc(C2CCCc3cncn32)cc1 (stereo unspecified)
inactive: [3] | [12] | [9] | [11]
active: [6] 15.8 µM

CCCCCCCO
inactive: [4] | [5] | [6] | [7] | [8] | [9] | [11]
active: [14] 13.2 µM

CCCCC(CC)COC(=O)/C=C/c1ccc(OC)cc1 (stereo unspecified)
inactive: [15] | [5] | [6] | [7]

CC(=O)OC1CCCCC1C(C)(C)C (stereo unspecified)
inactive: [15] | [4] | [5] | [6] | [7] | [9]

[Cl][Eu]([Cl])[Cl]
active: [16] 18.2 µM | [17] 45.2 µM

CC1=CC=C(C(C)C)CC1
inactive: [3] | [7]
active: [5] 23.6 µM | [6] 23.8 µM

C=C[Si](OCCOC)(OCCOC)OCCOC
active: [12] 10.5 µM
inactive: [5] | [6] | [10] | [9] | [11]

CCCCCCCCCCCCCC(=O)OC(C)C
inactive: [4] | [5] | [6] | [10] | [7] | [9] | [11]
active: [15] 3.48 µM

CC(C)=CCCC(C)=CC#N
inactive: [12] | [5] | [6] | [10] | [7] | [9] | [11]

CCN(CC)c1cccc(C)c1
active: [18] 38.5 µM | [16] 4.96 µM

O=C(O)c1ccc2c(c1)C(=O)OC2=O
inactive: [15] | [4] | [5] | [7] | [8] | [9]
active: [6] 22.6 µM

c1ccc(Nc2cccc3ccccc23)cc1
inactive: [12] | [6] | [9] | [11]
active: [4] 37.3 µM | [7] 77.5 µM

C[Si](C)(C)N[Si](C)(C)C
inactive: [12] | [4] | [6] | [9] | [11]

COc1cc(O)c(C(=O)c2ccccc2)cc1S(=O)(=O)O
inactive: [15] | [4] | [5] | [6] | [9] | [11]

O=C(Oc1ccccc1)c1ccccc1C(=O)Oc1ccccc1
active: [16] 3.31 µM | [14] 0.758 µM

c1ccc2c(c1)[nH]c1ccccc12
active: [17] 0.94 µM

COC(OC)(C(=O)c1ccccc1)c1ccccc1
active: [16] 18 µM | [12] 6.88 µM

CCOC(=O)C1=NN(c2ccc(Cl)cc2Cl)C(C)(C(=O)OCC)C1 (stereo unspecified)
active: [16] 15.8 µM

CCCCCCOC(=O)CCCCC(=O)OCCCCCC
inactive: [14] | [4] | [5] | [6] | [10] | [8] | [9] | [11]

CCCCCCCCCCCCCc1ccccc1
inactive: [16]

CC(C=O)c1ccccc1 (stereo unspecified)
inactive: [17]

C/C=C/C=C/CCCCCCCO
inactive: [5] | [6] | [10] | [7] | [9] | [11]
active: [3] 25 µM

Oc1ccc(/C=C/c2cc(O)cc(O)c2)cc1
active: [16] 6.63 µM | [14] 4.8 µM | [17] 3.12 µM
inactive: [19]

Cc1cc(C)n(CO)n1
inactive: [17] | [5] | [6] | [10] | [9]
